Our source for the Potency values is PubChem BioAssay (Tox21).

Several values for one entry are separate records, joined by “and”; a condition that tells them apart may be missing. Equal values may be shown once. The source holds several records for some structures; these can differ, active in one and inactive in another. Activity calls are given as the source filed them. Where a call stands in place of a potency, no number is given. Unless noted, calls follow the shape of the full dose curve.
Potency is read from the fitted curve at half-maximal effect.

Estrogen receptor (Homo sapiens), sequence (P03372 whole entry, looked up): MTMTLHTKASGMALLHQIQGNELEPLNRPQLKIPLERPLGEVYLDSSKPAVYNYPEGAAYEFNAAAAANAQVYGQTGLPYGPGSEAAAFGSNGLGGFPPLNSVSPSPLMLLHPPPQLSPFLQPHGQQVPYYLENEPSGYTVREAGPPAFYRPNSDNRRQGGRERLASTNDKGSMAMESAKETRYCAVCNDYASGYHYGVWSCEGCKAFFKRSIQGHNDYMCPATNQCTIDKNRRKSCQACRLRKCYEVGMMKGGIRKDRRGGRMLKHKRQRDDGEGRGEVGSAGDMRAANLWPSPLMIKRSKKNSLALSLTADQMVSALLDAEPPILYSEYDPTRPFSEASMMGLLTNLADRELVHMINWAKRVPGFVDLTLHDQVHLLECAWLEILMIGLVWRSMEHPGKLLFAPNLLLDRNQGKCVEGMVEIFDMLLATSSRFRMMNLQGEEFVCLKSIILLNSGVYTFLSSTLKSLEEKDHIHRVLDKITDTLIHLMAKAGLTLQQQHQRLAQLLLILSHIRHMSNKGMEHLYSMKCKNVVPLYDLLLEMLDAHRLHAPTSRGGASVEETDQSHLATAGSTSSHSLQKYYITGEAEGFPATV

The first test addresses Estrogen receptor (Homo sapiens) (UniProt P03372). Put plainly: qHTS assay to identify small molecule antagonists of the estrogen receptor alpha (ER-alpha) signaling pathway (AID 743069; active = well fitted curve in the direction sought with a large enough effect in the signal ratio in the repeat runs, not every such curve was filed as active; inconclusive = weak or mixed curves, or effect the other way; inactive = no such curve, though single readings can be large or run the other way; the % refers to the signal ratio). The following applies: HEK293 ER-alpha-UAS-bla, beta-lactamase ratio, antagonist mode; series mostly up to 69.4 µM. Summed up: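 Beta-lactamase FRET fluorescence is read after 2 hr at room temperature with LiveBLAzer B/G substrate. Before that, ER-alpha-bla HEK293 cells sit 4 hr after plating, then receive compound plus 17beta-estradiol and incubate 18 hr at 37C.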
On the technique in general: In qHTS, concentration-response curves come from the screen itself.
For the compound `CCCCC1(COC(=O)CCC(=O)O)C(=O)N(c2ccccc2)N(c2ccccc2)C1=O`, the Potency result is “inactive”.

For `O=S1(=O)OC(c2ccc(O)cc2)(c2ccc(O)cc2)c2ccccc21`, the Potency result is “inactive”.

Turning to `CCCCCCCC(=O)OCC(COC(=O)CCCCCCC)OC(=O)CCCCCCC`, the Potency result was “inactive”.

Consider `O=c1[nH]cc(F)c(=O)[nH]1`, for which the Potency entry was “inactive”.

Regarding `CCN(CC)C(=O)c1cccc(C)c1`, the Potency result was “inactive”.

Consider `NS(=O)(=O)c1cc2c(cc1Cl)NCNS2(=O)=O`, for which the Potency result is “inactive”.

With `C=C(C)C(=O)OCC(C)O` (centres undefined), the Potency result was “inactive”.

On to `O=CC(=O)c1ccccc1`, for which the Potency entry is “inactive”.

In the case of `Cc1ncc([N+](=O)[O-])n1C`, the Potency entry is “inactive”.

For the compound `CN(N=O)C(=O)N[C@@H]1[C@@H](O)[C@H](O)[C@@H](CO)O[C@@H]1O`, the Potency result was “inactive”.

With `CN(C)C(=O)Nc1ccc(Cl)c(Cl)c1`, the Potency entry is “inactive”.

For the compound `Cc1cccc(C)c1`, the Potency entry was “inactive”.

As for `O=C(Nc1ncc([N+](=O)[O-])s1)c1cccs1`, the Potency entry is “inactive”.

Take `COc1ccc(C(Cl)=C(c2ccc(OC)cc2)c2ccc(OC)cc2)cc1`: the Potency is 1.51 µM [inconclusive] (active) and 1.54 µM [inconclusive] (active) and 1.23 µM [inconclusive] (active).

For the compound `C=CCc1ccc(O)c(OC)c1`, the Potency result is “inactive”.

Consider `Cc1ncc([N+](=O)[O-])n1CCO`, for which the Potency entry was “inactive”.

Regarding `Nc1ccc([N+](=O)[O-])cc1O`, the Potency result is “inactive”.

Turning to `CCCc1cc(=O)[nH]c(=S)[nH]1`, the Potency entry is “inactive”.

`CCOc1ccc(NC(C)=O)cc1`: the Potency result is “inactive”.

In the case of `O=c1[nH]cnc2c1ncn2[C@H]1CC[C@@H](CO)O1`, the Potency result was “inactive”.

System in another test: not listed separately
Put plainly: qHTS assay to identify small molecule antagonists of the estrogen receptor alpha (ER-alpha) signaling pathway - cell viability counter screen (AID 743074).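 Also: HEK293 cells carrying ER-alpha-UAS-bla reporter stimulated with 17beta-estradiol; nearly all actives have a fitted effect of over 45% in size.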 The following applies: ERalpha-bla HEK293 viability, CellTiter-Glo luminescence, 18 h; series mostly up to 69.4 µM.
Turning to `CC(C)NCC(O)c1ccc(O)c(O)c1` (centres undefined), the Potency entry is “inactive”.

With `O=C1OC2(c3ccccc31)c1cc(Br)c(O)c(Br)c1Oc1c2cc(Br)c(O)c1Br`, the Potency result was “inactive”.

Turning to `C[C@](N)(Cc1ccc(O)c(O)c1)C(=O)O`, the Potency result was “inactive”.

For the compound `CCCCC1(COC(=O)CCC(=O)O)C(=O)N(c2ccccc2)N(c2ccccc2)C1=O`, the Potency entry is “inactive”.

For the compound `O=S1(=O)OC(c2ccc(O)cc2)(c2ccc(O)cc2)c2ccccc21`, the Potency entry is “inactive”.

As for `CCCCCCCC(=O)OCC(COC(=O)CCCCCCC)OC(=O)CCCCCCC`, the Potency result was “inactive”.

Consider `O=c1[nH]cc(F)c(=O)[nH]1`, for which the Potency entry is “inactive”.

For the compound `CCN(CC)C(=O)c1cccc(C)c1`, the Potency result is “inactive”.

For `NS(=O)(=O)c1cc2c(cc1Cl)NCNS2(=O)=O`, the Potency entry is “inactive”.

Regarding `C=C(C)C(=O)OCC(C)O` (centres undefined), the Potency entry was “inactive”.

Consider `O=CC(=O)c1ccccc1`, for which the Potency entry is “inactive”.

For `CC(=O)C(=O)O`, the Potency entry is “inactive”.

For the compound `Oc1ccccc1`, the Potency result is “inactive”.

Consider `CC(=O)Nc1c(I)c(NC(C)=O)c(I)c(C(=O)O)c1I`, for which the Potency entry was “inactive”.

As to `CC(C)c1c(C(=O)Nc2ccccc2)c(-c2ccccc2)c(-c2ccc(F)cc2)n1CC[C@@H](O)C[C@@H](O)CC(=O)O`, the Potency result was “inactive”.

Consider `Cc1ncc([N+](=O)[O-])n1C`, for which the Potency result was “inactive”.

As to `CN(N=O)C(=O)N[C@@H]1[C@@H](O)[C@H](O)[C@@H](CO)O[C@@H]1O`, the Potency entry was “inactive”.

Consider `CN(C)C(=O)Nc1ccc(Cl)c(Cl)c1`, for which the Potency result is “inactive”.

Take `Cc1cccc(C)c1`: the Potency entry was “inactive”.

For the compound `COc1ccc(C(Cl)=C(c2ccc(OC)cc2)c2ccc(OC)cc2)cc1`, the Potency result was “inactive”.

Consider `C=CCc1ccc(O)c(OC)c1`, for which the Potency entry is “inactive”.

As for `Cc1ncc([N+](=O)[O-])n1CCO`, the Potency result is “inactive”.

On to `CC/C(=C(\c1ccccc1)c1ccc(OCCN(C)C)cc1)c1ccccc1`, for which the Potency is 48.9 µM (active) and 49.4 µM (active) and 49 µM (active).

Regarding `CCCc1cc(=O)[nH]c(=S)[nH]1`, the Potency result was “inactive”.

Take `COc1cccc(O)c1O`: the Potency entry was “inactive”.

Turning to `CCOc1ccc(NC(C)=O)cc1`, the Potency entry was “inactive”.

As to `O=c1[nH]cnc2c1ncn2[C@H]1CC[C@@H](CO)O1`, the Potency entry is “inactive”.

Another test concerns the target Estrogen receptor (Homo sapiens) (UniProt P03372). Briefly: qHTS assay to identify small molecule agonists of the estrogen receptor alpha (ER-alpha) signaling pathway (AID 743075).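 Also: HEK293 GripTite cells with ER-alpha and UAS-driven beta-lactamase reporter.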 The following applies: HEK293 ER-alpha-UAS-bla, beta-lactamase FRET ratio, 18 h; series mostly up to 70.1 µM.
Turning to `O=C1OC2(c3ccccc31)c1cc(Br)c(O)c(Br)c1Oc1c2cc(Br)c(O)c1Br`, the Potency result is “inactive”.

`CCCCC1(COC(=O)CCC(=O)O)C(=O)N(c2ccccc2)N(c2ccccc2)C1=O`: the Potency result is “inactive”.

On to `O=S1(=O)OC(c2ccc(O)cc2)(c2ccc(O)cc2)c2ccccc21`, for which the Potency entry is “inactive”.

`CCCCCCCC(=O)OCC(COC(=O)CCCCCCC)OC(=O)CCCCCCC`: the Potency entry is “inactive”.

For `O=c1[nH]cc(F)c(=O)[nH]1`, the Potency result is “inactive”.

Regarding `CCN(CC)C(=O)c1cccc(C)c1`, the Potency was 21.3 µM [inconclusive] (active) and inactive.

`NS(=O)(=O)c1cc2c(cc1Cl)NCNS2(=O)=O`: the Potency result was “inactive”.

Regarding `C=C(C)C(=O)OCC(C)O` (centres undefined), the Potency entry is “inactive”.

With `O=CC(=O)c1ccccc1`, the Potency result was “inactive”.

On to `Cc1ncc([N+](=O)[O-])n1C`, for which the Potency result was “inactive”.

As for `CN(N=O)C(=O)N[C@@H]1[C@@H](O)[C@H](O)[C@@H](CO)O[C@@H]1O`, the Potency entry is “inactive”.

On to `CN(C)C(=O)Nc1ccc(Cl)c(Cl)c1`, for which the Potency entry was “inactive”.

Take `Cc1cccc(C)c1`: the Potency result was “inactive and 1.34 µM [inconclusive] (active)”.

As for `O=C(Nc1ncc([N+](=O)[O-])s1)c1cccs1`, the Potency result was “inactive”.

Regarding `COc1ccc(C(Cl)=C(c2ccc(OC)cc2)c2ccc(OC)cc2)cc1`, the Potency entry was “inactive”.

For the compound `C=CCc1ccc(O)c(OC)c1`, the Potency entry was “inactive”.

On to `Cc1ncc([N+](=O)[O-])n1CCO`, for which the Potency result was “inactive”.

`Nc1ccc([N+](=O)[O-])cc1O`: the Potency entry was “inactive”.

With `CCCc1cc(=O)[nH]c(=S)[nH]1`, the Potency entry was “inactive”.

Consider `COc1cccc(O)c1O`, for which the Potency is 50.7 µM [activator] (active).

Turning to `CCOc1ccc(NC(C)=O)cc1`, the Potency result was “inactive”.

As to `O=c1[nH]cnc2c1ncn2[C@H]1CC[C@@H](CO)O1`, the Potency result was “inactive”.
